Data: PubChem BioAssay (EPA / NIEHS)
Values joined by “and” are separate entries in the source; they are usually repeats but may differ in a detail not shown here. Equal entries are not always repeated. Inconclusive results are not listed. The source holds several records for some structures; these can differ, active in one and inactive in another. Active and inactive are the calls of the source. Rule for the calls, unless noted: active = hit-call score of the fitted dose curve at least 0.9, where 1 is the maximum; inactive = score below 0.9.

What was measured:
[1] = read-out: Interleukin-8 (IL8), CXCL8 (gene 3576); assay: BSK_3C_IL8: BioMAP Diversity Plus: 3C Assay for Interleukin-8 (IL8) Biomarker Activity (AID 2283020); conditions: primary human endothelial cells (HUVEC); actives raise or lower the signal
Method in brief: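 Human vascular endothelial cells (umbilical vein) in the 3C system; IL-8 level detected by ELISA at 24 h post-dose, with DMSO as baseline.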

[2] = read-out: Monokine induced gamma interferon (MIG), CXCL9 (gene 4283); assay: BSK_3C_MIG: BioMAP Diversity Plus: 3C Assay for Monokine induced gamma interferon (MIG) Biomarker Activity (AID 2283021); conditions: primary human endothelial cells (HUVEC); actives raise or lower the signal;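 for AC50: MIG protein level measured by immunoassay in the treated endothelial cultures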
Method in brief: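 After 24 h of treatment, human umbilical vein endothelial cultures (3C system) had their MIG biomarker level determined by ELISA, with DMSO serving as negative control.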

[3] = target: human Vitamin D Receptor (VDR), VDR (gene 7421) (UniProt P11473); assay: ATG_VDR_TRANS: Attagene TRANS-FACTORIAL HepG2 Assay for human Vitamin D Receptor (VDR) (AID 2283022; active = hit-call score of the fitted dose curve at least 0.9, where 1 is the maximum)
Method in brief: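 HepG2 cells were transiently transfected with multiple GAL4-UAS reporter units, so signal reflects exogenous chimeric receptor-Gal4 activity. After 24 h compound exposure, reporter mRNA was measured by RT-PCR, fluorescent labelling and capillary electrophoresis, fitted for gain of signal versus DMSO.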

[4] = BSK_3C_SRB: Viability Assessment in the BioMAP Diversity Plus: 3C Assay (AID 2283023); conditions: primary human endothelial cells (HUVEC);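 note: fitted both ways against DMSO so a hit may be signal rise or drop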
Method in brief: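 Primary human umbilical vein endothelial cells in the 3C system were read 24 h after compound dosing. Total protein was stained with 0.1% sulforhodamine B after 10% TCA fixation and read at 560 nm, with bidirectional fitting against DMSO as baseline.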

[5] = read-out: Matrix Metallopeptidase 1 (MMP1), MMP1 (gene 4312); assay: BSK_BE3C_MMP1: BioMAP Diversity Plus: BE3C Assay for Matrix Metallopeptidase 1 (MMP1) Biomarker Activity (AID 2283024); conditions: primary human bronchial epithelial cells; actives raise or lower the signal
Method in brief: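 Dose cells, wait 24 h, run MMP1 ELISA; cells are human bronchial epithelial primaries. Both increases and decreases relative to DMSO counted.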

[6] = BSK_3C_Vis: BioMAP Diversity Plus: 3C Assay for Morphology Visualization (AID 2283025); conditions: primary human endothelial cells (HUVEC);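 note: fitted both ways so gain or loss versus DMSO counts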;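 for AC50: light microscopy image of cell morphology used as background control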
Method in brief: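 Endothelial cells from human umbilical vein were treated with test chemicals for 24 h and inspected by light microscopy for changes in cell conformation.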

[7] = read-out: Pselectin, SELP (gene 6403); assay: BSK_4H_Pselectin: BioMAP Diversity Plus: 4H Assay for Pselectin Biomarker Activity (AID 2283026); conditions: primary human endothelial cells (HUVEC); actives raise or lower the signal
Method in brief: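 Human vascular endothelium from umbilical vein; P-selectin measured by ELISA at 24 h post-dose, with cytotoxicity checked by sulforhodamine B total-protein staining in parallel cultures (0.1% SRB after 10% TCA fixation, read at 560 nm).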

[8] = BSK_4H_SRB: Viability Assessment in the BioMAP Diversity Plus: 4H Assay (AID 2283027); conditions: primary human endothelial cells (HUVEC);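 note: cells exposed to compound for 24 h before staining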;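 for AC50: curves fitted both ways versus DMSO so AC50 may be loss or gain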
Method in brief: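 Human umbilical vein endothelial cells, 24 h after chemical dosing; total protein measured by 0.1% sulforhodamine B staining after 10% TCA fixation, read at 560 nm. Bidirectional fitting against DMSO.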

[9] = BSK_BE3C_SRB: Viability Assessment in the BioMAP Diversity Plus: BE3C Assay (AID 2283028); conditions: primary human bronchial epithelial cells
Method in brief: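 Human primary bronchial epithelial cells were exposed to test chemicals for 24 h. Total protein in parallel cultures was then measured by staining with 0.1% sulforhodamine B after 10% TCA fixation, with absorbance read at 560 nm. Activity was fitted bidirectionally against DMSO.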

[10] = read-out: Thrombomodulin, THBD (gene 7056); assay: BSK_3C_Thrombomodulin: BioMAP Diversity Plus: 3C Assay for Thrombomodulin Biomarker Activity (AID 2283029); conditions: primary human endothelial cells (HUVEC); actives raise or lower the signal
Method in brief: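 Thrombomodulin ELISA, human primary HUVEC, 24 h post-dose; data fitted in both directions relative to DMSO.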

[11] = read-out: Urokinase-type plasminogen activator receptor (uPAR), PLAUR (gene 5329); assay: BSK_4H_uPAR: BioMAP Diversity Plus: 4H Assay for Urokinase-type plasminogen activator receptor (uPAR) Biomarker Activity (AID 2283030); conditions: primary human endothelial cells (HUVEC); actives raise or lower the signal
Method in brief: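 Primary human umbilical vein endothelial cells were exposed to chemical for 24 h before cell-surface uPAR was quantified by ELISA. Activity was fitted bidirectionally against the DMSO negative control baseline.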

[12] = read-out: Vascular endothelial growth factor receptor 2 (Homo sapiens) (UniProt P35968); assay: BSK_4H_VEGFRII: BioMAP Diversity Plus: 4H Assay for Vascular endothelial growth factor receptor 2 (VEGFR2) Biomarker Activity (AID 2283031); conditions: primary human endothelial cells (HUVEC); actives raise or lower the signal;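 for AC50: cell-surface VEGFR2 protein level quantified by ELISA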
Method in brief: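 Primary human umbilical vein endothelial cells in the BioMAP 4H system were dosed with test chemical, and 24 h later VEGFRII was measured by ELISA. Activity was fitted bidirectionally against DMSO as negative control and baseline.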

[13] = read-out: Human Leukocyte Antigen - DR isotype (HLADR), HLA-DRA (gene 3122); assay: BSK_BE3C_HLADR: BioMAP Diversity Plus: BE3C Assay for Human Leukocyte Antigen - DR isotype (HLADR) Biomarker Activity (AID 2283032); conditions: primary human bronchial epithelial cells; actives raise or lower the signal
Method in brief: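 Signal came from an ELISA for HLA-DR in human bronchial epithelial primary cells harvested 24 h after treatment; gain- and loss-of-signal fitting used DMSO controls as reference.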

[14] = read-out: Monokine induced gamma interferon (MIG), CXCL9 (gene 4283); assay: BSK_BE3C_MIG: BioMAP Diversity Plus: BE3C Assay for Monokine induced gamma interferon (MIG) Biomarker Activity (AID 2283035); conditions: primary human bronchial epithelial cells; actives raise or lower the signal
Method in brief: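 Primary human bronchial epithelial cells treated for 24 h; MIG levels measured by ELISA, fitted bidirectionally versus DMSO. Parallel SRB total-protein staining assessed cytotoxicity.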

[15] = read-out: Transforming growth factor beta 1 (TGFb1), TGFB1 (gene 7040); assay: BSK_BE3C_TGFb1: BioMAP Diversity Plus: BE3C Assay for Transforming growth factor beta 1 (TGFb1) Biomarker Activity (AID 2283036); conditions: primary human bronchial epithelial cells; actives raise or lower the signal
Method in brief: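 In this human primary bronchial epithelial system, an ELISA quantified TGF-b1 one day after dosing. Endpoint changes in either direction were fitted relative to DMSO.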

[16] = read-out: Plasminogen activator inhibitor-1 (PAI1), SERPINE1 (gene 5054); assay: BSK_BE3C_PAI1: BioMAP Diversity Plus: BE3C Assay for Plasminogen activator inhibitor-1 (PAI1) Biomarker Activity (AID 2283037); conditions: primary human bronchial epithelial cells; actives raise or lower the signal
Method in brief: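 PAI-1 biomarker levels in treated human bronchial epithelial cells are determined by ELISA at 24 h. Both increases and decreases relative to DMSO are fitted.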

[17] = read-out: urokinase plasminogen activator (uPA), PLAU (gene 5328); assay: BSK_BE3C_uPA: BioMAP Diversity Plus: BE3C Assay for urokinase plasminogen activator (uPA) Biomarker Activity (AID 2283038); conditions: primary human bronchial epithelial cells; actives raise or lower the signal
Method in brief: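 Human primary bronchial epithelial cells were exposed to chemical for 24 h, then uPA levels were measured by ELISA. Responses were fitted bidirectionally against DMSO as negative control and baseline. Parallel SRB staining of total protein gauged overt cytotoxicity.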

[18] = read-out: Urokinase-type plasminogen activator receptor (uPAR), PLAUR (gene 5329); assay: BSK_BE3C_uPAR: BioMAP Diversity Plus: BE3C Assay for Urokinase-type plasminogen activator receptor (uPAR) Biomarker Activity (AID 2283039); conditions: primary human bronchial epithelial cells; actives raise or lower the signal;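 note: cells exposed to compound for one day before measurement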
Method in brief: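 A uPAR ELISA serves as the readout, taken 24 h after treating primary human bronchial epithelial cells. Responses in either direction are fitted against DMSO, which defines baseline activity.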

[19] = read-out: Vascular cell adhesion molecule 1 (VCAM1), VCAM1 (gene 7412); assay: BSK_4H_VCAM1: BioMAP Diversity Plus: 4H Assay for Vascular cell adhesion molecule 1 (VCAM1) Biomarker Activity (AID 2283033); conditions: primary human endothelial cells (HUVEC); actives raise or lower the signal
Method in brief: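 Endpoint derived from bidirectional fitting against DMSO controls of VCAM-1 ELISA signal in umbilical vein endothelial cells sampled at 24 h following treatment.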

[20] = read-out: Interferon-gamma inducible Protein 10 (IP10), CXCL10 (gene 3627); assay: BSK_BE3C_IP10: BioMAP Diversity Plus: BE3C Assay for Interferon-gamma inducible Protein 10 (IP10) Biomarker Activity (AID 2283034); conditions: primary human bronchial epithelial cells; actives raise or lower the signal
Method in brief: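 Using primary human bronchial epithelial cultures, the assay captures IP-10 by ELISA one day (24 h) after exposure. Parallel SRB staining of total protein flags overt cytotoxicity. Fits run bidirectionally relative to DMSO.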

Measured: AC50

Sequence of human Vitamin D Receptor (VDR), VDR (gene 7421) (P11473 whole entry, looked up, the tested form may be a part): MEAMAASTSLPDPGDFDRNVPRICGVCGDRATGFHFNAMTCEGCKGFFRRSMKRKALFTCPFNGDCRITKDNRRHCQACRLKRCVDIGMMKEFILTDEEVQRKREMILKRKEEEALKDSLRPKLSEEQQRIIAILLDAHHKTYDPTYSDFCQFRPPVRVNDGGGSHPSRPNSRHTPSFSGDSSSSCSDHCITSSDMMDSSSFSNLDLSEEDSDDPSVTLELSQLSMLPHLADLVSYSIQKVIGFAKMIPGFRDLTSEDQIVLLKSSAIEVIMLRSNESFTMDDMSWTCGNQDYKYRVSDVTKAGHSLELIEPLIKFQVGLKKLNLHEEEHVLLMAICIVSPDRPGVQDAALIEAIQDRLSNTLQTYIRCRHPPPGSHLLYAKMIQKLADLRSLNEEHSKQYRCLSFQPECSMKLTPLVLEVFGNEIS

C=CC(=O)OCC(C)OCC(C)OCC(C)OC(=O)C=C (stereo unspecified)
active: [1] 20 µM | [2] 35.5 µM | [4] 20 µM | [6] 16 µM | [7] 13.2 µM | [8] 12.1 µM | [11] 31.1 µM | [13] 13.6 µM
not listed: [19] | [20]
inactive: all other assays above

CCCCC1C(=O)N(c2ccccc2)N(c2ccccc2)C1=O
active: [6] 37.5 µM
not listed: [19] | [20]
inactive: all other assays above

CC(Cl)COP(=O)(OCC(C)Cl)OCC(C)Cl (stereo unspecified)
not listed: [20]
inactive: all other assays above

CCOC(=O)/C=C\C(=O)OCC
not listed: [3] | [20]
inactive: all other assays above

CCCCCCCCCCCC(=O)N(C)CC(=O)O
inactive: [1] | [2] | [3] | [4] | [7] | [8] | [9] | [10] | [13] | [20] | [14] | [16] | [17] | [18]
active: [5] 8.01 µM and 15.5 µM | [7] 1.89 µM | [11] 19.5 µM and 13.4 µM | [12] 9.25 µM and 120 nM

Fc1ccc(Br)cc1
not listed: [19] | [20]
inactive: all other assays above

Nc1cccc(N)n1
inactive: all assays above

O=C(O)C(F)(F)C(F)(F)C(F)(F)C(F)(F)C(=O)O
not listed: [6] | [15] | [19] | [20]
inactive: all other assays above

c1ccc2sc(SSN3CCOCC3)nc2c1
active: [4] 6.19 µM | [6] 8.8 µM | [7] 4.4 µM | [8] 5.2 µM | [11] 6.7 µM | [19] 6.28 µM
not listed: [10] | [20]
inactive: all other assays above

COc1ccc(C(=O)/C(Br)=C\C(=O)O)cc1
active: [1] 20 µM and 25.9 µM | [2] 35.3 µM and 34.3 µM | [6] 37.4 µM and 37.5 µM | [7] 6.04 µM and 16.3 µM | [8] 20 µM and 17.1 µM | [10] 34.9 µM and 35.4 µM | [11] 32.5 µM and 32.2 µM | [12] 29.8 µM | [13] 26.8 µM and 20 µM | [14] 28.8 µM | [15] 8.23 µM | [16] 8.24 µM | [17] 20 µM
inactive: [3] | [4] | [5] | [9] | [12] | [14] | [15] | [16] | [17] | [18]

CCc1cccc(C)c1N(C(=O)CS(=O)(=O)O)C(C)COC (stereo unspecified)
inactive: all assays above

Oc1ccccc1Cc1ccccc1O
inactive: [1] | [2] | [3] | [4] | [5] | [7] | [8] | [9] | [10] | [11] | [12] | [13] | [19] | [20] | [14] | [16] | [17] | [18]
active: [10] 11.7 µM | [16] 18 µM
